Experimental data taken from PubChem BioAssay (NCI).
This is part of a sample that, as a whole, favours compounds with a hit. Of some 83,000 tested, about 20% had one in any assay.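 Step 1: grow cells in 96-well plates. Step 2: add test compound at a single concentration. Step 3: incubate 48 h. Step 4: record percent growth.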 Values without a mark were called inactive. Calls of active or inactive are those of the source. The calls were made as follows: active = growth percent below 10; inactive = the rest.

Legend:
Assay in all cases: NCI-60 one-dose screen, 48 h (100 = growth as untreated, 0 = no growth, -100 = all killed)
Details in all cases: 10 µM unless noted
NCI-H23 lung = system: NCI-H23 lung
NCI-H226 lung = system: NCI-H226 lung
NCI-H322M lung = system: NCI-H322M lung
HOP-62 NSCLC = system: HOP-62 NSCLC
NCI-H460 lung = system: NCI-H460 lung
NCI-H522 lung = system: NCI-H522 lung
A549/ATCC NSCLC = system: A549/ATCC NSCLC
786-0 renal = system: 786-0 renal
COLO 205 colon = system: COLO 205 colon
DU-145 prostate = system: DU-145 prostate
K-562 leukemia = system: K-562 leukemia
MALME-3M melanoma = system: MALME-3M melanoma
MDA-MB-231 breast = system: MDA-MB-231 breast
RXF 393 renal = system: RXF 393 renal
SF-268 CNS = system: SF-268 CNS
SF-295 CNS = system: SF-295 CNS
SF-539 CNS = system: SF-539 CNS
UACC-257 melanoma = system: UACC-257 melanoma
M14 melanoma = system: M14 melanoma
HOP-92 NSCLC = system: HOP-92 NSCLC

Row | Structure (SMILES) | growth (NCI-H23 lung) | growth (NCI-H226 lung) | growth (NCI-H322M lung) | growth (HOP-62 NSCLC) | growth (NCI-H460 lung) | growth (NCI-H522 lung) | growth (A549/ATCC NSCLC) | growth (786-0 renal) | growth (COLO 205 colon) | growth (DU-145 prostate) | growth (K-562 leukemia) | growth (MALME-3M melanoma) | growth (MDA-MB-231 breast) | growth (RXF 393 renal) | growth (SF-268 CNS) | growth (SF-295 CNS) | growth (SF-539 CNS) | growth (UACC-257 melanoma) | growth (M14 melanoma) | growth (HOP-92 NSCLC)
1 | O=c1[nH]c2ccc(Cl)cc2cc1CSc1nccc(-c2ccc(Cl)cc2)n1 | 53.9% | 8.77% (active) | 56.8% | 7.77% (active) | 36.6% | 33.6% | 50.1% | 49.8% | 71.7% | 78.9% | 64.7% | 51% | 45.7% | 35.3% | 54.3% | 16.8% | 3.24% (active) | 60.9% | 71.1% | 
2 | CC1CN(c2oc(-c3ccc([N+](=O)[O-])cc3)nc2C#N)CC(C)O1 (centres undefined) | 97.9% | 102% | 96.9% | 98.9% | 107% | 100% | 102% | 104% | 109% | 117% | 105% | 95.7% | 95.9% | 108% | 107% | 95.5% | 93.9% | 102% | 103% | 
3 | COc1ccc(-c2nc3cc(C)ccc3n2CC(=O)N=Nc2c(O)[nH]c3ccc(Cl)cc23)cc1 | -62.9% (active) | -34.1% (active) | 10.1% | -50.4% (active) | 10.6% | 14.9% | -62.4% (active) | 11% | -39.7% (active) | 15% | 4.54% (active) | -56.9% (active) | -43.8% (active) | -63.2% (active) | 21.6% | -67.5% (active) | -52.7% (active) | -31.2% (active) | -44.6% (active) | 
4 | C=C1CC[C@@H]2[C@]3(C)COC(c4cn[nH]c4-c4cccc(Br)c4)O[C@@H]3CC[C@@]2(C)[C@@H]1C/C=C1/C(=O)OCC1O (some centres undefined) | -94.5% (active) | -88.4% (active) | -0.559% (active) | -58.3% (active) | -68.9% (active) | -56% (active) | -17.4% (active) | -95.5% (active) | -58.3% (active) | -85.5% (active) | -2.18% (active) | -74.5% (active) | -47.3% (active) | -90.8% (active) | -22.7% (active) | -78.6% (active) | -97.8% (active) | -72% (active) | -75.7% (active) | 
5 | N/C(=N\c1nc2ccccc2s1)NC(=O)Nc1c(Cl)cccc1Cl | 31.9% | 67.2% | 68.2% | 58.7% | 17.8% | -19.3% (active) | 38.8% | 52.5% | 46.2% | 55.1% | 19.6% | 44% | 28.9% | 80.8% | 42.2% | 28.2% | 30.8% | 75.4% | 21.8% | 
6 | O=c1[nH]c(=O)c2c(-c3cc4ccccc4oc3=O)ccnc2[nH]1 | 61.3% | 74.8% | 97% | 26.4% | 88.8% | 68.5% | 91.9% | 43.9% | 108% | 88% | 106% | 64% | 64.9% | 69.5% | 79.6% | 3.14% (active) | 70.2% | 103% | 91.4% | 
7 | Cc1nc(Nc2ccccn2)sc1C(=O)CC(SCC(=O)Nc1ccc(Cl)cc1)c1ccccc1F (centres undefined) | -0.749% (active) | 48% | 19.6% | 10.1% | 6.78% (active) | -12.8% (active) | 6.38% (active) | 10.9% | -49.7% (active) | -35.3% (active) | 11.8% | 27.5% | -40.1% (active) | 1.73% (active) | 22.4% | 2% (active) | -58.4% (active) | 36.9% | 1.45% (active) | 
8 | S=C(Nc1ccccc1)Nc1ccc(OCc2nc3ccccc3[nH]2)cc1 | 37% | 79.9% | 63.6% | 43.6% | 31.3% | 2.87% (active) | 31% | 31.8% | 32.9% | 43.8% | 15% | 51.6% | 37% | 75.1% | 24.1% | 24.2% | 30.7% | 48.2% | 36.9% | 
9 | Cc1ccc2c(c1)nc(-c1ccccc1)n2CC(=O)N=Nc1c(O)[nH]c2ccc(Br)cc12 | -80.1% (active) | -72.4% (active) | -46.4% (active) | -58.7% (active) | -22.4% (active) | -60.7% (active) | -45.4% (active) | -88.1% (active) | -63% (active) | -10.8% (active) | -7.04% (active) | -85.7% (active) | -76.4% (active) | -79.9% (active) | 0.768% (active) | -80.6% (active) | -91.1% (active) | -51.5% (active) | -54.6% (active) | 
10 | CCOC(=O)/C=C/c1cccc2c1C(=O)NC(C)(c1cc3cc(Cl)ccc3oc1=O)N2 (centres undefined) | 50.9% | 46.1% | 56.4% | 55.7% | 47.4% | 33.8% | 47.2% | 31.4% | 31.7% | 37.7% | 19% | 32.7% | 32.1% | -1.81% (active) | 45.5% | 19.3% | 38.5% | 44.3% | 22.3% | 
11 | O=c1oc2ccccc2cc1-c1csc(N2N=C(c3ccccc3)CC2c2ccc(N3CCOCC3)cc2)n1 (centres undefined) | 95.9% | 94.6% | 120% | 106% | 107% | 101% | 114% | 118% | 118% | 113% | 107% | 116% | 90.3% | 112% | 127% | 105% | 100% | 119% | 103% | 
12 | COc1cc2c(c(OC)c1OC)C(=O)CC(c1cccc(NC(=O)c3cc([N+](=O)[O-])ccc3Cl)c1)O2 (centres undefined) | 20.1% | 25.3% | 55.7% | 43% | 30.8% | -27.1% (active) | 35.6% | 25.1% | 37.1% | 5.58% (active) | 19.5% | 51.9% | 6.08% (active) | -6.08% (active) | 42.2% | 49.8% | 22.2% | 39.9% | 0.0604% (active) | 
13 | COc1ccc(NC(=O)Cn2c3c(sc2=O)[C@H]2[C@@H](O)[C@@H](O)[C@H](O)[C@@H]2CS3)cc1 | 104% | 96.3% | 101% | 99.5% | 108% | 94.2% | 100% | 104% | 117% | 109% | 95.6% | 102% | 107% | 114% | 102% | 105% | 101% | 102% | 103% | 
14 | O=C1CC(Sc2n[nH]c(-c3ccncc3)n2)C(=O)N1c1ccc(Br)cc1 (centres undefined) | 104% | 117% | 104% | 98.9% | 117% | -33.6% (active) | 106% | 106% | 116% | 117% | 88.5% | 104% | 99% | 137% | 117% | 107% | 102% | 105% | 115% | 
15 | C=C1CCC2C3(C)COC(c4cc(F)cc(F)c4)OC3CCC2(C)C1CC(O)C1=CCOC1=O (centres undefined) | 64.9% | 92.1% | 95% | 90.6% | 66.3% | 11.9% | 75.2% | 30.3% | 59.5% | 72.9% | 24.6% | 88.6% | 63.2% | 56.4% | 97.3% | 77.9% | 79.6% | 73.7% | 58.7% | 
16 | COc1ccc(C(=O)/C=C/c2ccc(OCc3ccc(F)cc3)c(OC)c2)cc1OC | 26.5% | 46.3% | 7.43% (active) | 26.6% |  | 2.98% (active) | 11.9% | 37.4% | 29.9% | 1.63% (active) | 7.71% (active) | 61.4% | 11.1% | 18.7% | 24.3% | 15.6% | -38.6% (active) | 33.6% | 38.1% | -14.8% (active)
